# Compound activity (PubChem)
# Pf Dd2 growth: blocks in vitro growth of P. falciparum Dd2. 120,000 compounds, 4.3% hits. P. falciparum Dd2 growth, SYBR Green, 72 h. Potency, µM (titrated, usually from 28.9 µM), for the others: top-dose activity, negative = inhibition, most hits filed as inhibitors; active = well fitted inhibition curve with a large enough effect;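 also: plate controls were DMSO vehicle for no effect and reference drug for full effect; nearly all actives have a fitted effect of over 65% in size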
#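 Readout: SYBR Green fluorescence, 485 nm excitation, 535 nm emission, after ~16 h lysis at 37C. Before that, Dd2-infected red cells (2.5% hematocrit) grew 72 h with compound, 29 uM top final concentration.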
# * = called active by the depositor; i = inactive; [ ] = dose if it differs, or a comment. The entries come from a sample that favours hits as a whole. Potency is read from the fitted curve at half-maximal effect.
SMILES,Pf Dd2 growth
Cc1cccc(NC(=O)N2CC(C(=O)N(C)C)C3(CCOCC3)C2)c1 (stereo not given),i
COc1ccc(-c2cc(-c3cccc(OC)c3OC)cn3cncc23)cc1,1µM*
CCNC(=O)[C@@H]1C[C@H](N)CN1S(=O)(=O)c1cnn(CC)c1C,-9%
O=C(c1ccc(Cl)cc1)N1CC2(CCN(Cc3c[nH]c4ccccc34)CC2)Cc2ccccc21,2.5µM*
Cc1nc(C)c(C(=O)N2CC[C@H]3C(=O)NCCCCCCN(Cc4ccncc4)[C@@H]3C2)s1,-14%
N#Cc1nc(-c2ccc(COc3ccccc3)o2)oc1N1CCCCC1,59%[0.594 µM]
CC(C)CCN1CCOc2cc(C(=O)Nc3ccccc3)ccc2C1,-14%[44.1 µM]
O=C(Nc1ccccc1)N1CC(Oc2cccc(-c3nc(-c4ccccc4)no3)c2)C1,22%[5.79 µM]
COc1cc(-c2[nH]ncc2CN(CCO)Cc2cccs2)cc(OC)c1OC,-7%
COc1ccc(-c2noc([C@@H]3CCCN3C(=O)c3ccncc3)n2)cc1OC,80%
CC(C)(C)OC(=O)N1CCC(c2c(C(=O)NCc3ccc4c(c3)OCO4)cnn2-c2ccc(F)cc2F)CC1,7.9µM*
COc1cccc(-c2ccc(NC(=O)C3CCCN3Cc3cnn(C)c3)cc2)c1 (stereo not given),-23%
COCCNC(=O)c1ccc2c(c1)N(Cc1cc(C)ccc1C)C(=O)c1ccccc1S2=O (stereo not given),i
c1cc(-c2ccnc3nc(C4CCCCC4)nn23)ccn1,-16%
CC(C)NC(=O)N1CCNc2cnc(Nc3cccc(F)c3)nc2C1,-7%[44.1 µM]
CN(CCO)CC1(O)CCCN(Cc2cccc(F)c2F)C1=O (stereo not given),i
O=C(CCn1ccn2nc3c(c2c1=O)CCCC3)Nc1cc(F)cc(F)c1,i
Cc1cc(C)cc(C(=O)N2CCC[C@H]2c2nc(-c3ccccc3)no2)c1,7%
O=C1c2c(nc(CNC3CCOCC3)n2Cc2ccccc2)NCCN1CC1CC1,i
COCc1ccc(C(=O)NCc2cc3n(n2)CCCN(CC(C)C)C3)o1,5%
O=C(Cc1ccc(F)cc1)N1CCC2(CC1)N=C(c1ccccc1)NO2,-1%
COC(=O)c1c(NC(=O)COc2ccc(Cl)cc2C)sc2c1CCCCC2,19%
CCOc1ccc(CN2C(=O)c3ccccc3Sc3ccc(C(=O)NC4CCC(C)CC4)cc32)cc1 (stereo not given),11µM*
COc1cccc(CNC(=O)c2cc(-c3ccc(Cl)s3)nc3ccccc23)c1,-2%
Cc1noc(C2CC3(CCN(C(=O)COc4ccc(F)cc4)CC3)CN2C)n1 (stereo not given),-6%
SMILES,Pf Dd2 growth
COCCC(=O)N1CCC2(CC1)CC(N(Cc1ccccc1)C1CC1)CCO2 (stereo not given),i
Cc1oc(-c2cccc(Cl)c2)nc1CSc1nncn2c1cc1occc12,145%[5.79 µM]
O=C1NCCOCCN(C(=O)NCCc2ccccc2)[C@@H]2CCCC[C@H]12,13%
O=C(N1CCC[C@H]1c1nc(-c2ccccc2Cl)no1)C1(c2ccccc2)CC1,-10%
O=C1[C@@H]2CSC(c3ccc(C(F)(F)F)cc3)N2C(=O)N1c1ccccc1 (stereo not given in full),12%
Cc1nn(-c2ccc(C(C)C)cc2)c(C)c1[C@@H]1C=C[C@@H](NCc2cccc(C#N)c2)C1,4.5µM*
COCCN[C@H]1[C@@H]2OC[C@@H](O2)[C@@H](NCc2ccccn2)[C@@H]1O,-6%[44.1 µM]
O=C(c1cn(C2CNC2)nn1)N1CCOCC1,-7%
Cn1nnnc1SCCNCc1ccc(OCc2ccccc2)cc1,i
O=C1NC[C@@H](CCC(=O)N2CCCC2)N2C[C@@H](NCc3ccccc3)C[C@@H]12,9%[44.1 µM]
COc1ccc(NC(=O)c2sc3nc(C)c(C(=O)Nc4ccc(C)cc4C)c(-c4ccc(C)o4)c3c2N)cc1,8.9µM*
CCn1cc2nc(SCc3cc(C)ccc3C)n(Cc3ccc(C)cc3)c(=O)c2n1,10µM*
COc1ccc(CCc2nc3nccc(-c4ccc(F)cc4)n3n2)cc1OC,-11%
COc1ccccc1C(=O)N1CCCN(Cc2ccc3c(c2)OCO3)c2ccccc21,i
Cc1ccc(C2=Nc3ccccc3N(CC(=O)NCc3ccccc3Cl)C(=O)C2)cc1C,11µM*
O=C(Cc1cccc(F)c1)Nc1ccc(-c2nnc3n2CCCC3)cc1,-18%
CC1(C(=O)NCCCN2CCCc3ccccc32)CCCCC(=O)N1 (stereo not given),i
CN(C)CCNC(=O)c1ccc2c(c1)C1(CCCN(CC3CC3)C1)CN2C (stereo not given),-27%[44.1 µM]
Cc1n[nH]c(C)c1CCC(=O)NCC1CCN(c2cc(-c3ccc(F)cc3)[nH]n2)CC1,i
COc1ccc(-c2nc(-c3nnn4c3COC(c3ccccc3Cl)C4)no2)cc1F (stereo not given),i
COc1ccc(CN2C(=O)[C@@H]3C[C@@H](O)CN3C3(CN(Cc4cnc5ccccc5c4)C3)C2=O)cc1,7.1µM*
COC(=O)[C@@H]1Cc2nc[nH]c2CN1C(C)C,4%[44.1 µM]
COc1ccc(NC(=O)Cn2cccc2-c2nc(-c3ccc4c(c3)OCO4)no2)cc1OC,-24%
CC(=O)c1cccc(-n2c(=O)c3c4c(sc3n(Cc3cccc(C)c3)c2=O)CN(C(C)=O)CC4)c1,-24%
CCc1ccccc1NC(=O)N1CCC(Oc2ncccc2NC)C1 (stereo not given),i
SMILES,Pf Dd2 growth
CC(C)(C)OC(=O)N1CC(NCc2ccc(-c3ccc(OC(F)(F)F)cc3)cc2)C1,10µM*
COCCNC(=O)C1(C)CN(C)Cc2ccc(Nc3cccc(OC)c3)nc21 (stereo not given),i
COCC(=O)NC1CCN(c2nc3ncccc3o2)CC1,9%[44.1 µM]
N#Cc1ccc(CNC2(Cc3cc(-c4ccc(F)cc4)on3)COC2)cc1,i
Cc1oc2c(c1C(=O)N1CCCC1)CN(Cc1cccc(F)c1)CC2,-21%
Cc1ccccc1S(=O)(=O)N1CCCC(CCC(=O)Nc2cccc(Cl)c2)C1 (stereo not given),13µM*
Cc1cccc(C(=O)N2CCCCCC2c2nc(C)no2)c1 (stereo not given),-17%
O=C1[C@H]2CN(Cc3cccc(Cl)c3F)C[C@H]2C(=O)N1CCc1ccccc1,20%
O=C(c1ccn[nH]1)N(CC1CCN(Cc2ccccc2F)CC1)CC1CCCO1 (stereo not given),2%
O=C(COc1ccc(F)cc1)N1CC(c2nc(CCOCC3CCOCC3)no2)C1,-20%
CC1=C[C@@H](CNS(=O)(=O)c2cccs2)[C@H](C(C)C)C[C@H]1CC(=O)NCCN1CCOCC1,-12%
O=C(NCC1CCCN(C(=O)c2ccccn2)C1)c1ccc(-c2ccccc2)cc1 (stereo not given),-7%
CN(C)C[C@@H]1CN(S(C)(=O)=O)C[C@H]1NC(=O)CC1=CCCCC1,-16%
CCCCN(CCCC)CCNC(=O)CN1C(=O)CSc2ccc(S(=O)(=O)N3CCCCC3)cc21,i
Cc1cc(C)cc(NC(=O)Cn2nc3n(c2=O)CCCCC3)c1,2%
O=C1N(Cc2cccc(F)c2F)CCCC1(O)CN1CCNCC1 (stereo not given),-2%
COc1ccc(-c2c(C)c3ccc(O)c(CN4CCOCC4)c3oc2=O)cc1,8.9µM*
COC(=O)COCC(=O)NC[C@@H]1C=C(C)[C@H](CC(=O)NCc2ccc(F)cc2)C[C@H]1C(C)C,-14%
